CYP2C9 act: increases human cytochrome P450 2C9 activity; actives 1.4% (n = 96,000); activation factor at 5 µM; P11712; recombinant CYP2C9, luciferin-H conversion, luminescence; active compounds read high; factor 1 = untreated enzyme, 0 = blocked;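 active = activation factor of 2 or more for CYP2C9 at a 5 µM dose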;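 also: 0 = sulfaphenazole-blocked wells and 1 = vehicle-only wells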
CYP2C19 inh: inhibitors of human CYP2C19; P33261; CYP2C19 Supersomes, luciferin-H EGE luminescence, 30 min; inhibition, % at 5 µM; actives 21% (n = 96,000);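 active = CYP2C19 inhibition above a set limit at 5 µM in the primary screen, cut at about 50% in these data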;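 also: plate controls were negative control wells for no effect and 2.5 mM tranylcypromine positive control for full effect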
PLAP activator: human PLAP activation | P05187 | purified PLAP enzyme, luminescent substrate read-out; active compounds read high | activation fold at 20 µM | actives 1.2% (n = 96,000); in the data active = activation fold above about 2
Target sequence (P05187 whole entry, looked up): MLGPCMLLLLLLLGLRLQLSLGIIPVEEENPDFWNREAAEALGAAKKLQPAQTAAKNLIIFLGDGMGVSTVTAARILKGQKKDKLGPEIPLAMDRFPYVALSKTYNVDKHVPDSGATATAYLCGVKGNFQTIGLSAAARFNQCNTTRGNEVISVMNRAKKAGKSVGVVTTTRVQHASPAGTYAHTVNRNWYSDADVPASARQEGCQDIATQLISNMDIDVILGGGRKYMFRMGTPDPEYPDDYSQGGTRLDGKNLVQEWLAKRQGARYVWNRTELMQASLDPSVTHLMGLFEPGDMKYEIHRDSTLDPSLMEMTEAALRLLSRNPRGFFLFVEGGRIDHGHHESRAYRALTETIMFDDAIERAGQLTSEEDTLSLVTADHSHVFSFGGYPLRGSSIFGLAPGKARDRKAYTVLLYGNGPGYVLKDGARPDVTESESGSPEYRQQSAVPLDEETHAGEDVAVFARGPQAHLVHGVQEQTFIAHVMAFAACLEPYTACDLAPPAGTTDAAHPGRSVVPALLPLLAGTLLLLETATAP
CYP2C19 activ: increases human CYP2C19 enzyme activity; P33261; recombinant CYP2C19, luciferin-H EGE luminescence; active compounds read high; 0 = fully inhibited enzyme, 1 = untreated enzyme; activation factor at 5 µM; 96,000 tested, under 10 active; AID 1025;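 active = activation factor of at least 2 at 5 µM in the primary screen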;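 also: 0 = wells with 2.5 mM tranylcypromine and 1 = vehicle-only wells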
CYP2C9 inh: inhibitors of human CYP2C9; inhibition, % at 5 µM; CYP2C9 Supersomes, luciferin-H conversion, luminescence; AID 777; actives 20% (n = 96,000);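 active = blocking of liver enzyme CYP2C9 beyond about 50% at 5 µM, limit read from the data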
Active calls of the source: *; . = no result shown. Most compounds without a hit are left out; they make up all but 31% or so of the library.

SMILES | CYP2C9 act | CYP2C19 inh | PLAP activator | CYP2C19 activ | CYP2C9 inh
Cc1ccc(C)c(OCC(=O)Nn2c(C)nc3ccccc3c2=O)c1 | 0.2 | 5 | 1.1 | 0.9 | 78*
C=CCn1c(CCNC(=O)c2cccs2)nnc1SCC(=O)Nc1cccc(C(C)=O)c1 | 0.3 | 43 | 0.9 | 0.6 | 74*
CC1CCCC(NC(=O)COC(=O)c2ccc(N(C)C)cc2)C1C (stereo not drawn) | 0.5 | 83* | 1 | 0.2 | 54*
Cc1nn(C)cc1CNC(=O)Nc1cccc(Cl)c1 | 1.3 | 28 | 1.4 | 0.7 | -27
NC(=O)c1ccc(Cc2ncc(C(F)(F)F)cc2Cl)s1 | 1 | 14 | 1.1 | 0.9 | 4
CCNc1c2c3c(cccc3n(C)c1=O)C(=O)c1ccccc1-2 | 0.5 | 18 | 0.9 | 0.8 | 53*
CCC(C)NC(=O)COc1ccc(Br)c(C)c1 (stereo not drawn) | 0.8 | 27 | 1.1 | 0.7 | 22
CC(Oc1ccc(Cl)cc1)c1ccnn1S(=O)(=O)c1ccc(Cl)cc1 (stereo not drawn) | 0.2 | 30 | 0.8 | 0.7 | 82*
Cc1ccccc1N(C)C(=O)c1coc(=O)c2ccccc12 | 1.1 | 22 | 1.1 | 0.8 | -14
CC1=C(C)CC(C(=O)NCc2ccc3c(c2)OCO3)C(C(=O)O)C1 (stereo not drawn) | 0.7 | 8 | 1.1 | 0.9 | 28
Cc1nnc(SCCn2c(N3CC(C)CC(C)C3)nc3c2c(=O)[nH]c(=O)n3C)s1 (stereo not drawn) | 0.4 | 41 | 1.1 | 0.6 | 61*
O=C(NCc1ccccc1)c1cccc(NC(=O)c2ccco2)c1 | 0.1 | 56* | 0.8 | 0.4 | 85*
O=C(O)CCSc1nc2ccccc2n1CCOc1ccccc1 | 0.8 | -4 | 1.4 | 1 | 17
CCOC(=O)C1(Nc2nccs2)Sc2ccccc2NC1=O (stereo not drawn) | 0.6 | 64* | 1 | 0.4 | 36
Cc1ccc(S(=O)(=O)c2cc3c(=O)n4cccc(C)c4nc3n(CC3CCCO3)c2=N)cc1 (stereo not drawn) | 0.8 | 9 | 1 | 0.9 | 18
CCOc1ccc(NC(=O)c2nccnc2CO)cc1 | 0.7 | 30 | 1 | 0.7 | 32
CC(C)NC(=O)CSc1nc2ccccc2n1CC(=O)N1CCc2ccccc21 | 0.1 | 72* | 1.5 | 0.3 | 95*
COc1ccccc1NC=C1C(=O)OC(C)(C)OC1=O | 1.1 | 37 | 0.9 | 0.6 | -8
Cc1ccc(C(=O)ONc2ccc(N=NC(=O)c3ccccc3O)cc2)cc1 | 0.1 | 100* | 1.1 | 0 | 92*
NS(=O)(=O)c1ccc(NC(=O)CN2CCN(Cc3ccccc3)CC2)cc1 | 0.7 | 7 | 1.5 | 0.9 | 26
COc1ccc(N(CC(=O)NN=C2CCCCCCC2)S(=O)(=O)c2ccccc2)cc1Cl | 0.8 | 32 | 1.5 | 0.7 | 21
COC(/C=C/Nc1ccc(C)cc1)=C(C#N)C#N | 1 | -8 | 1 | 1.1 | 3
O=C(CSc1nc2ccccc2n1CC(=O)N1CCCC1)NCc1ccc2c(c1)OCO2 | 1 | 19 | 1.2 | 0.8 | 2
Cc1cc(C)c2ccc(C)[n+]([O-])c2c1O | 3.5* | 16 | 1.5 | 0.8 | -252
COC(=O)c1cc(COc2ccc3oc(C)c(C(=O)OC)c3c2)c(C)o1 | 0.6 | 14 | 1.8 | 0.9 | 40
SMILES | CYP2C9 act | CYP2C19 inh | PLAP activator | CYP2C19 activ | CYP2C9 inh
CC(C)(C)c1cn(-c2ccc(F)cc2)c(=S)[nH]1 | 1.2 | 63* | 0.9 | 0.4 | -18
O=C(CN(Cc1ccc2c(c1)OCO2)C(=O)CNS(=O)(=O)c1ccccc1)NCc1ccco1 | 0.7 | 74* | 0.9 | 0.3 | 34
COc1ccc(/C=N/NC(=O)CCCOc2ccc(Cl)cc2Cl)cc1[N+](=O)[O-] | 0.3 | 86* | 0.8 | 0.1 | 70*
CCc1ccc2c(c1)/C(=N/N(C)C(=S)NC)C(=O)N2 | 0.9 | 52* | 0.9 | 0.5 | 11
COc1ccccc1NC(=O)CN1CCN(CC(=O)Nc2ccc(F)cc2)CC1 | 0.7 | 88* | 1.5 | 0.1 | 26
CCN(CC)C(=O)C(Cc1ccccc1)N1C(=O)c2ccccc2C1=O (stereo not drawn) | 0.5 | 67* | . | 0.3 | 53*
Cc1cccc(N(CC(=O)NCc2ccc3c(c2)OCO3)C(=O)CCC(=O)Nc2ccccn2)c1 | 0.7 | 61* | 1.6 | 0.4 | 28
CO/N=C(/CS(=O)(=O)Cc1ccccc1Cl)c1ccc(Cl)cc1Cl | 1 | 52* | 0.9 | 0.5 | 4
Cc1cccnc1NC(=O)CCCN1C(=O)c2ccccc2C1=O | 2.1* | 7 | 0.9 | 0.9 | -110
COc1ccccc1CNc1ccc(N2CCCCC2)cc1 | 0.8 | 77* | 0.8 | 0.2 | 24
CC1CCCCN1C(=S)NCCc1ccccc1 (stereo not drawn) | 0.7 | 96* | 1 | 0 | 27
